AMA1-RON2 inh: qHTS for Inhibitors of AMA1-RON; Towards Development of Antimalarial Drug Lead: Primary Screen. AlphaScreen AMA1-biotinylated RON2 peptide binding. Potency, µM (top dose mostly 58.2 µM), most hits filed as inhibitors. Plasmodium falciparum AMA1 (3D7) - RON2 peptide interaction. AID 720542, 2013. 0.2% of 360,000 active; note: nearly all actives have a fitted effect of over 45% in size
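AMA1 (3D7) with his tag at 25 nM final met compounds first, then biotinylated RON2 peptide at 25 nM; detection used donor plus acceptor beads, 10 µg/mL apiece, read by AlphaScreen after 30 min at room temperature.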
AmpC inh no detg: qHTS Inhibitors of AmpC Beta-Lactamase (assay without detergent); 0.52% of 330,000 active; P00811; AmpC nitrocefin hydrolysis, absorbance 480 nm, 0.0001% Triton; Potency, µM (titrated, usually from 57.1 µM), most hits filed as inhibitors; AID 485341, 2010; note: nearly all actives have a fitted effect of over 20% in size
Target sequence (P00811 whole entry, looked up): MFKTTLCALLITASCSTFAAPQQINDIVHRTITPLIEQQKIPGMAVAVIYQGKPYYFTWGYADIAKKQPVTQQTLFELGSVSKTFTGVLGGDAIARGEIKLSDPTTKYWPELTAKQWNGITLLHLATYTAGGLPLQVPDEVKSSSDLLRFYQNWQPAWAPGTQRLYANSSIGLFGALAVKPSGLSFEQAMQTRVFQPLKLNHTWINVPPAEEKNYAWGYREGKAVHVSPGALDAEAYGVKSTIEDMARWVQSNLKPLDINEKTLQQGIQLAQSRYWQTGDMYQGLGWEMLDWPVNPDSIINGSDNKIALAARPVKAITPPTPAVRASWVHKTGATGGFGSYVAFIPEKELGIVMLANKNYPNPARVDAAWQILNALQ
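20 mM phosphate pH 7.0 + 0.01% (detergent screen) or 0.0001% Triton X-100; 5.3 nM AmpC reagent; cpd preinc 15 min RT; nitrocefin (800 uM stock) to start; A480 q20 s × 4 min; Activity was normalised to no-enzyme and no-compound control wells.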
RE007 growth inh: qHTS Assay for Inhibitors of the HIV-1 protein Vpr; 0.21% of 360,000 active; Potency, µM (doses to about 92.2 µM), usual class: inhibitors; S. pombe RE007 Vpr strain, BacTiter-Glo ATP luminescence, 24 h; AID 651644, 2012; active = well fitted falling curve with a large enough effect; inconclusive = small, poorly fitted or top-dose-only effect; inactive = no such curve, though single readings can be large or run the other way; note: nearly all actives have a fitted effect of over 50% in size
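Fission yeast strain RE007, carrying one chromosomally integrated HIV-1 vpr copy, was seeded at OD 0.01 in PMG+AL medium with 23 nL pinned compound. After 24 h at 30 °C and 99% humidity, viability was read by BacTiter-Glo luminescence.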
Sm TGR inh: qHTS Assay for the Inhibitors of Schistosoma Mansoni Peroxiredoxins | Potency, µM (titrated, usually from 114 µM), actives largely listed as inhibitors | Schistosoma mansoni thioredoxin glutathione reductase (TGR), Q962Y6 | purified TGR, DTNB reduction, TNB absorbance 405 nm | 3% of 360,000 active; note: nearly all actives have a fitted effect of over 60% in size
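TGR 20 nM + NADPH 100 uM (dispensed conc.), cpd preinc 15 min RT; start with NADPH (500 uM addition) then DTNB (15 mM addition). Kinetic TNB absorbance, 405 nm filter. Four-parameter Hill fit across titration.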
AmpC inh detg: qHTS Inhibitors of AmpC Beta-Lactamase (assay with detergent); AID 485294, 2010; Potency, µM (highest dose often 114 µM), actives largely listed as inhibitors; AmpC hydrolysis of nitrocefin, absorbance 480 nm, 0.01% Triton; 0.041% of 370,000 active; note: nearly all actives have a fitted effect of over 25% in size
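20 mM phosphate pH 7.0 + 0.01% (detergent screen) or 0.0001% Triton X-100; 5.3 nM AmpC reagent; cpd preinc 15 min RT; nitrocefin (800 uM stock) to start; A480 q20 s × 4 min; Activity was normalised to no-enzyme and no-compound control wells.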
Of the large screens only hits and unclear results are named; the others gave an inactive call. Compounds with a hit are over-represented: about 3.2% of the library has one in this group of screens. Unless noted, calls come from the whole dose curve; as a rule, active = well fitted curve in the direction sought with a large enough effect; inconclusive = small, poorly fitted or top-dose-only effect, or another doubt; inactive = no such curve, though single readings can be large; an effect the other way counts as inactive or inconclusive.

CC(C)n1c(=NC(=O)c2ccco2)c(C#N)cc2c(=O)n3ccccc3cc21	Sm TGR inh 44.7µM
CCCCn1c(CCC(=O)O)ccc1-c1cccs1	Sm TGR inh 8.9µM, AmpC inh detg inconclusive
CC(C)CCn1c(SCc2c(F)cccc2Cl)nc2ccsc2c1=O	none (no result: AMA1-RON2 inh, AmpC inh no detg, RE007 growth inh)
CCOC(=O)CSc1nc(N)c(C#N)c(-c2ccc(OC)cc2)c1C#N	AmpC inh detg inconclusive
CN1CCN(C(=O)CC2(CC(=O)O)CCCC2)CC1	AmpC inh detg inconclusive
Cc1ccc(CS(=O)(=O)c2ccc(C(=O)N3CCCCC3)cc2[N+](=O)[O-])cc1	Sm TGR inh 18µM
Cc1cc(C)cc(OCC(=O)N2N=C(c3cccnc3)CC2(O)C(F)(F)F)c1 (centres undefined)	none
CCn1c(C)nc([N+](=O)[O-])c1C(=O)O	none
Cc1ccc(-c2cc(C(=O)NCCN3CCOCC3)c3ccccc3n2)o1	Sm TGR inh 44.7µM
O=C(CCCc1ccccc1)NCCc1ccccc1	none
C#CCSc1nsc(SCC#C)c1C#N	Sm TGR inh 35µM
COc1ccc(NC(=O)C2=C(C)Nc3nc(SCc4ccccc4)nn3C2c2cc(OC)ccc2OC)cc1 (centres undefined)	Sm TGR inh inconclusive (no result: AMA1-RON2 inh, AmpC inh no detg, RE007 growth inh)
C=CCn1c(SCC(=O)NC2CCCC2)nc2scc(-c3ccco3)c2c1=O	AMA1-RON2 inh inconclusive, AmpC inh no detg 35µM, Sm TGR inh 11µM, AmpC inh detg inconclusive
CCOC(=O)CC(=O)CSc1nc2sc(C)cc2c(=O)n1Cc1ccco1	none
Cc1ccc(S(=O)(=O)CCC(=O)Nc2cc(C)on2)cc1	none (no result: AmpC inh no detg, Sm TGR inh, AmpC inh detg)
COC(=O)C1=C(c2ccccc2)c2ccccc2S(=O)(=O)N1CC(=O)Nc1ccccc1Cl	none (no result: AMA1-RON2 inh, AmpC inh no detg, RE007 growth inh)
O=C(CNCc1cccs1)Nc1ccc(S(=O)(=O)N2CCCCC2)cc1	none
CC1=C(C#N)C(=O)NC(=O)/C1=C\c1ccc(-c2cc(C)c(C)cc2[N+](=O)[O-])o1	AmpC inh no detg inconclusive, RE007 growth inh inconclusive, Sm TGR inh 3.5µM
COc1ccccc1NC(=O)C1=C(C)Nc2ncnn2C1c1ccc[nH]1 (centres undefined)	Sm TGR inh 40µM (no result: AMA1-RON2 inh, AmpC inh no detg, RE007 growth inh)
COC(CN(C)C(C(=O)NC1CCCCC1)c1ccccc1)OC (centres undefined)	Sm TGR inh inconclusive
Cc1nc(NC(=O)/C=C/c2ccco2)sc1C	Sm TGR inh 50µM
Fc1ccccc1-c1cc2ncccc2cn1	Sm TGR inh 31.6µM
CCOc1cc(CNCCSc2nnnn2-c2ccccc2)cc(Cl)c1OC	none (no result: AMA1-RON2 inh, AmpC inh no detg, RE007 growth inh)
O=C1NC(=O)C(=Cc2ccc(-c3cc(Cl)ccc3[N+](=O)[O-])o2)C(=O)N1	Sm TGR inh 32µM
CCN(CC)c1ccc(/C=N/Nc2ccccc2)c(O)c1	Sm TGR inh 10µM
CCOC(=O)c1ccc(Nc2nc3nonc3nc2Nc2cccc(C)c2C)cc1	none (no result: AMA1-RON2 inh, AmpC inh no detg, RE007 growth inh)
CCCC(=O)Nc1ccc(-c2csc(N/N=C\c3ccncc3)n2)cc1	Sm TGR inh 18µM
CCCOc1ccc(N2C(=O)CC(N3CCN(c4nc5ccccc5s4)CC3)C2=O)cc1 (centres undefined)	RE007 growth inh inconclusive, Sm TGR inh 40µM
COc1ccc(-c2cc(C(F)(F)F)nc(S(=O)(=O)CCCC(=O)Nc3cccc(O)c3)n2)cc1OC	Sm TGR inh 35µM
O=C(O)c1ccc2c(c1)C(=O)N(c1cccc(C(=O)/C=C/c3ccccc3)c1)C2=O	Sm TGR inh 25µM
CCCCN(CC)CCNC(=O)c1cn(C)c(=O)c2c1c1ccccc1n2C	none
COc1ccc(C2CC(=O)N3CN(c4ccc(C)c(Cl)c4)CSC3=C2C#N)cc1OC (centres undefined)	Sm TGR inh 50µM
Cc1cccc2cc(C(c3nnnn3Cc3ccc4c(c3)OCO4)N3CCCC3)c(=O)[nH]c12 (centres undefined)	Sm TGR inh 11µM
CCc1nnc(NS(=O)(=O)c2ccc(NC(=O)c3ccc(Br)cc3)cc2)s1	AmpC inh detg inconclusive

Screening data from PubChem BioAssay.
